Some test systems named below: SR leukemia; RPMI-8226 leukemia; OVCAR-8 ovarian; OVCAR-5 ovarian; OVCAR-4 ovarian; SK-OV-3 ovarian; IGROV1 ovarian; HS 578T breast; NCI/ADR-RES ovarian; T-47D breast; BT-549 breast; MDA-MB-435 melanoma; SW-620 colon; MCF7 breast; HCT-116 colon; HCC-2998 colon; KM12 colon; OVCAR-3 ovarian.
What all share (assay): NCI-60 one-dose screen, 48 h (100 = growth as untreated, 0 = no growth, -100 = all killed)
Holding throughout (conditions): 10 µM unless noted

Molecules are shown by their SMILES. About 83,000 compounds went through this panel and 20% of them were active in at least one assay; those are over-represented in the sample as a whole.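 Plates (96-well) were seeded with cells, treated with compound at one concentration, and incubated for 48 hours before percent growth was determined.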 A number with no mark means an inactive call. Active and inactive are the calls of the source. The calls were made as follows: active = growth percent below 10; inactive = the rest.

On to `CCCCCCCCNc1cc2c3c(c1)CCCN3CCC2`, for which the growth with SR leukemia is 26%; in the experiment on RPMI-8226 leukemia it was 12.3%; in the experiment with OVCAR-8 ovarian, 15.8%; with OVCAR-5 ovarian, 17.6%; in the experiment on OVCAR-4 ovarian it was 35.2%; in the experiment with SK-OV-3 ovarian, 10.7%. For the same compound, the growth is 29.7% in the experiment on IGROV1 ovarian; 23.3% with HS 578T breast; 70.7% with NCI/ADR-RES ovarian; 13.4% with T-47D breast; 20% in the experiment with BT-549 breast; 9.1% (active) with MDA-MB-435 melanoma. Also, the growth is 9.22% (active) in the experiment with SW-620 colon; 24.3% with MCF7 breast; 5.39% (active) in the experiment with HCT-116 colon; 11.8% in the experiment with HCC-2998 colon; 5.45% (active) with KM12 colon.

With `COc1ccc(-c2cc(-c3ccc(OC)cc3)nc(NCCCNc3ccnc4cc(Cl)ccc34)n2)cc1`, the growth is 5.81% (active) with SR leukemia; 7.42% (active) in the experiment with RPMI-8226 leukemia; -51.3% (active) in the experiment with OVCAR-8 ovarian; 105% in the experiment with OVCAR-5 ovarian; -16.5% (active) in the experiment on OVCAR-4 ovarian; 76.8% in the experiment on SK-OV-3 ovarian. The growth in the experiment on IGROV1 ovarian is -62.6% (active); in the experiment with OVCAR-3 ovarian it was 91.7%; in the experiment on HS 578T breast, 83.5%; with NCI/ADR-RES ovarian it was 71.7%; in the experiment with T-47D breast, 89.3%; in the experiment with MDA-MB-435 melanoma, -69.9% (active). Besides, the growth was -39.7% (active) with SW-620 colon; -54.2% (active) in the experiment on MCF7 breast; -84.9% (active) in the experiment with HCT-116 colon; -56.4% (active) in the experiment with HCC-2998 colon; 44.8% in the experiment with KM12 colon.

`COC(=O)C1=C(C)NC(C)=C(C(=O)OCC(C)C)C1c1ccccc1[N+](=O)[O-]` (stereo unspecified): the growth with SR leukemia is 20.3%; in the experiment on RPMI-8226 leukemia, 53.1%; in the experiment with OVCAR-8 ovarian, 61.6%; in the experiment on OVCAR-5 ovarian, 98.7%; in the experiment on OVCAR-4 ovarian, 51.8%; with SK-OV-3 ovarian, 82.7%. Further, the growth in the experiment with IGROV1 ovarian was 56.9%; in the experiment with OVCAR-3 ovarian, 56.5%; in the experiment with HS 578T breast, 112%; in the experiment with NCI/ADR-RES ovarian it was 48.8%; with T-47D breast it was 56.1%; with BT-549 breast, 59.5%. The growth in the experiment with SW-620 colon is 29.4%; with MCF7 breast, 72.7%; in the experiment on HCT-116 colon, 30.1%; in the experiment with HCC-2998 colon, 83.5%; in the experiment on KM12 colon, 27.4%.

Regarding `Cc1nn(-c2ccccc2)c(N2CCCCC2)c1/C=N/NC(=O)Cn1c(=O)sc2ccccc21`, the growth is 93.9% with SR leukemia; 65% with RPMI-8226 leukemia; 81.1% in the experiment with OVCAR-8 ovarian; 82.9% in the experiment with OVCAR-5 ovarian; 79.3% with OVCAR-4 ovarian; 89% in the experiment with SK-OV-3 ovarian. The growth in the experiment on IGROV1 ovarian was 67.2%; in the experiment on OVCAR-3 ovarian, 81.9%; in the experiment with HS 578T breast it was 78.7%; in the experiment on NCI/ADR-RES ovarian, 74.9%; with T-47D breast, 60.3%; in the experiment with MDA-MB-435 melanoma, 87.9%. The growth in the experiment on SW-620 colon is 81%; with MCF7 breast, 67.3%; in the experiment with HCT-116 colon, 77.1%; in the experiment on HCC-2998 colon it was 68.4%; in the experiment on KM12 colon it was 54%.

Consider `Cc1c(N2CN3C[C@H](C)N4CN(c5c(C)n(C)n(-c6ccccc6)c5=O)CN5C[C@@H](C)N(C2)C3C54)c(=O)n(-c2ccccc2)n1C` (stereo partly specified), for which the growth in the experiment on SR leukemia is 38.1%; in the experiment with RPMI-8226 leukemia, 96%; with OVCAR-8 ovarian, 104%; in the experiment with OVCAR-5 ovarian, 106%; in the experiment with OVCAR-4 ovarian, 103%; in the experiment on SK-OV-3 ovarian, 99.2%. For the same compound, the growth is 102% in the experiment with IGROV1 ovarian; 95.9% in the experiment with HS 578T breast; 97.2% in the experiment with NCI/ADR-RES ovarian; 105% in the experiment with T-47D breast; 113% with BT-549 breast; 105% in the experiment on MDA-MB-435 melanoma. The growth was 103% in the experiment with SW-620 colon; 94.9% in the experiment on MCF7 breast; 96.9% in the experiment on HCT-116 colon; 106% with HCC-2998 colon; 104% with KM12 colon.

`COc1ccc(-c2cn(-c3ccc(Cl)cc3)c(SCC(=O)c3ccc([N+](=O)[O-])cc3)n2)cc1`: the growth is 90.1% with SR leukemia; 97.2% in the experiment with RPMI-8226 leukemia; 51.8% with OVCAR-8 ovarian; 90.5% with OVCAR-5 ovarian; 38.7% in the experiment with OVCAR-4 ovarian; 85.2% in the experiment on SK-OV-3 ovarian. The growth in the experiment with IGROV1 ovarian was 83%; in the experiment on OVCAR-3 ovarian, 106%; with HS 578T breast, 41%; in the experiment on NCI/ADR-RES ovarian it was 79.5%; with T-47D breast, 83.4%; in the experiment with MDA-MB-435 melanoma, 79.5%. Besides, the growth is 82.4% in the experiment on MCF7 breast, 74.6% in the experiment on HCT-116 colon, 103% in the experiment on HCC-2998 colon and 94.8% in the experiment on KM12 colon.

As to `CC1(C)OC(=O)C(=Cc2cccc(Br)c2)C(=O)O1`, the growth with SR leukemia is 99.7%; in the experiment on RPMI-8226 leukemia, 97.4%; in the experiment with OVCAR-8 ovarian it was 98.4%; with OVCAR-5 ovarian it was 117%; with OVCAR-4 ovarian, 114%; in the experiment on SK-OV-3 ovarian, 109%. The growth with IGROV1 ovarian is 102%; with OVCAR-3 ovarian, 107%; in the experiment with HS 578T breast, 90.8%; in the experiment with NCI/ADR-RES ovarian, 107%; with T-47D breast, 92.7%; with BT-549 breast, 108%. Besides, the growth with SW-620 colon is 102%; in the experiment on MCF7 breast, 102%; with HCT-116 colon, 102%; with HCC-2998 colon, 113%; in the experiment on KM12 colon, 111%.

For `NC(=S)N/N=C/c1cn(-c2ccccc2)nc1-c1cc2ccccc2oc1=O`, the growth in the experiment on SR leukemia is 12.2%; in the experiment on RPMI-8226 leukemia, 33.4%; in the experiment on OVCAR-8 ovarian, 64.5%; with OVCAR-5 ovarian, 88.1%; in the experiment on OVCAR-4 ovarian, 79.2%; with SK-OV-3 ovarian it was 83.2%. For the same compound, the growth with IGROV1 ovarian is 46.7%; in the experiment on OVCAR-3 ovarian it was 34.4%; in the experiment on HS 578T breast it was 64.4%; in the experiment with NCI/ADR-RES ovarian, 48.6%; in the experiment on T-47D breast, 47.8%; in the experiment with BT-549 breast it was 42.5%. The growth is 33.3% in the experiment with MCF7 breast, 27.2% with HCT-116 colon, 88.4% in the experiment on HCC-2998 colon and 30.9% in the experiment with KM12 colon.

Consider `CN1CCN(CCCOc2ccc3ncnc(Nc4ccc(Oc5cccc(F)c5)c(Cl)c4)c3c2)CC1`, for which the growth with SR leukemia was 1.08% (active); in the experiment on RPMI-8226 leukemia it was -30.1% (active); in the experiment on OVCAR-8 ovarian, 31.6%; in the experiment with OVCAR-5 ovarian, 25.4%; in the experiment on OVCAR-4 ovarian, 3.58% (active); in the experiment on SK-OV-3 ovarian, 8.4% (active). The growth in the experiment with IGROV1 ovarian is -5.39% (active); in the experiment with HS 578T breast it was 42.3%; with NCI/ADR-RES ovarian, 41.9%; with T-47D breast, 20.8%; in the experiment on BT-549 breast it was 90.4%; in the experiment on MDA-MB-435 melanoma it was -84.8% (active). Also, the growth in the experiment with SW-620 colon is -71.9% (active); in the experiment with MCF7 breast, 3.01% (active); with HCT-116 colon, -63.6% (active); in the experiment on HCC-2998 colon, -40% (active); in the experiment on KM12 colon, 6.17% (active).

The values above are taken from PubChem BioAssay (NCI).
